The results in this text go back to PubChem BioAssay AID624297 (National Center for Advancing Translational Sciences (NCATS), 2012).

Screen size: about 340,000 compounds; about 6,200 (1.8%) were called active. Inconclusive results (about 10%) are left out. What follows is part of a selection rich in actives, with near analogues and random picks from the rest. A call without a number means that no potency is given here. Values without a mark were called inactive. The call rests on the fitted dose curve; in most records, active means well fitted activation curve with a large enough effect; inconclusive means small, poorly fitted or top-dose-only effect; inactive means no such curve, though single readings can be large or run the other way.
Potency means the concentration at half of the fitted maximal effect.

This test can be described thus: A quantitative high throughput screen for small molecules that induce DNA re-replication in SW480 colon adenocarcinoma cells. Further: nearly all actives have a fitted effect of over 55% in size. Conditions: Hoechst DNA content imaging, 48 h; series mostly up to 46.1 µM. In short, it runs like this: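 Readout is total intensity of Hoechst-stained nuclei, excited at 405 nm and collected at 500-530 nm. Compound treatment lasted 48 hr at 37 C in 5% CO2 before staining.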
As for `O=C(Nc1ccc2ccccc2c1[N+](=O)[O-])c1ccccc1`, the Potency result is “inactive”. On the same count and under the same terms, in the case of `COc1cccc(CNc2nc(C(F)(F)F)nc3ccccc23)c1` it was “inactive”; in that of `CCOC(=O)N1CCN(C(=O)c2ccccc2N(Cc2ccccc2)S(=O)(=O)c2ccc(OC)cc2)CC1`, 14.6 µM (active); in that of `CC(NC(=O)c1ccccc1)C(=O)Nc1ccccc1` (stereo not given), “inactive”. On the same count and under the same terms, the result for `COc1ccc(/C=C/C(=O)Nc2ccc(C)cc2)cc1S(=O)(=O)N1CCOCC1` reads “inactive”; that for `O=C(Nc1ccc(Sc2ccc(Br)cc2)cc1)c1ccco1`, “inactive”.

On to `CCOC(=O)C1=C(C)Nc2nc3ccccc3n2C1c1cccs1` (stereo not given), for which the Potency entry is “inactive”. As to `O=[N+]([O-])c1ccc(C=NN=Cc2ccc([N+](=O)[O-])cc2)cc1`, the Potency entry is “inactive”.

`CC(NC(=O)C(=O)NN=C1CCC(C(C)(C)C)CC1)c1ccccc1` (stereo not given): the Potency is 0.731 µM (active).

For `COC(=O)C1=C(C)N(C)C(=O)NC1c1ccc([N+](=O)[O-])o1` (stereo not given), the Potency was 23.1 µM (active).

For the molecule `Cc1ccc(C(=O)CNc2ccc(F)cc2)cc1`, the Potency result is “inactive”. The same measure, in the same setting: the result for `COc1ccc(/C=C2/CCCc3ccccc3C2=O)cc1` reads 9.2 µM (active); that for `CC(CN1CCC(n2nccc2NC(=O)C2CCCC2)CC1)c1ccccc1` (stereo not given), “inactive”. Still for that read-out and setting: the result for `COc1ccc(CCNC(=O)C(Sc2ccccn2)c2ccccc2)cc1OC` (stereo not given) reads “inactive”; that for `C[C@]12CCC(=O)C=C1C=CC1C2CC[C@@]2(C)C1CC[C@@]21CCC(=O)O1` (stereo not given in full), “inactive”. On the same count and under the same terms, the result for `CN1C(c2ccc(F)cc2)=CS/C1=C(/C#N)c1nnc2n1-c1ccccc1SC2` reads “inactive”.

As for `Cc1ccc(O)c(CNc2nc3ccccc3[nH]2)c1`, the Potency result is “inactive”.

`Cc1cc(Nc2ccc(Cl)cc2)nc(N2CCOCC2)n1`: the Potency entry was “inactive”. On the same count and under the same terms, in the case of `CCOC(=O)c1c(S(=O)(=O)Nc2ccc(CN3CCC(C)CC3)cc2)c(C)n(C)c1C` it was “inactive”. With `CC1=C(C)CC(C(=O)NNC(=O)c2ccccc2O)C(C(=O)O)C1` (stereo not given), the Potency entry is “inactive”. Still for that read-out and setting: in the case of `COc1ccc(-c2onc(C)c2-c2ccc3c(c2)OCCO3)c(O)c1` it was 14.6 µM (active); in that of `Cc1ccc(S(=O)(=O)NC2CCCCCC2)cc1`, “inactive”; in that of `CC(OC(=O)c1ccc([N+](=O)[O-])cc1)C(=O)NCC1CCCCC1` (stereo not given), “inactive”. The same measure, in the same setting: the result for `CC1CN(Cc2ccco2)C(=S)N(c2ccccc2)C1=O` (stereo not given) reads “inactive”; that for `N#Cc1c(N)n(CCOC(=O)c2ccc(Cl)cc2)c2nc3ccccc3nc12`, 20.6 µM (active). On the same count and under the same terms, the result for `C[C@@H]1CN([C@@H](C)CO)C(=O)c2cc(NC(=O)C3CC3)ccc2O[C@H]1CN(C)C` reads “inactive”; that for `O=C(NCCc1ccccc1)c1c[nH]c2ccc(F)cc2c1=O`, “inactive”; that for `CC(C)c1cc(N=O)cc(C(C)C)c1O`, “inactive”.

On to `COc1ccc(C(CNC(=O)COc2ccccc2OC)N2CCCCC2)cc1` (stereo not given), for which the Potency result is “inactive”. Same read-out and setting: the result for `COc1ccc(C2NCCCC2c2ccccc2)cc1` (stereo not given) reads “inactive”; that for `Cc1c(CN2CCC(CO)(CCOc3ccccc3)CC2)[nH]c2ccc(Cl)cc12`, 14.6 µM (active). Same read-out and setting: in the case of `CC(C)c1nc2ccc(C(=O)O)cc2[nH]1` it was “inactive”; in that of `CCCN(CCC)S(=O)(=O)c1cc2c(cc1Br)CCN2C(=O)CC`, “inactive”; in that of `Oc1cccc(CCc2ccccn2)c1`, “inactive”. For the molecule `CN(C(=O)c1cccc(NC(=O)Cc2cccc(NC(=O)C3CCCN(C(=O)C4CC4)C3)c2)c1)C1CCC1` (stereo not given), the re-replication activation is 3.52% [at 9.22 µM].
